Only some compounds are listed: those with a hit (about 5.6% of all), similar ones and a draw of the others.
CtBP-E1A blk: blocks the CtBP interaction with E1A. AlphaScreen GST-E1A/His-CtBP binding, 1536-well; stronger effect = lower value. activity change, % (concentration not given with the values). 340,000 compounds, 0.49% hits. AID 651724; in the data active = activity change below about -65%; inconclusive = mostly about -30% to -63%
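Homogeneous bead-based format: GST-tagged E1A captured on glutathione donor beads, His-tagged CtBP on nickel acceptor beads; compounds precede bead addition by 2 h at 37 °C.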
Six1-Eya2 blk: blocks human Six1 binding to Eya2 | 360,000 compounds, 0.56% hits | AlphaScreen GST-Six1/His-Eya2 binding, biochemical; stronger effect = lower value | activity change, % (no concentration beside the values); in the data active = activity change below about -65%; inconclusive = mostly about -30% to -63%
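Compounds are tested against tagged Six1 and Eya2 proteins bridged by glutathione donor and nickel acceptor beads; after a one-hour incubation at 37 °C without light, AlphaScreen emission is recorded.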
RORg inh: blocks mouse ROR gamma transcriptional activity; Drosophila S2 Gal4-RORgamma UAS-luciferase reporter, 20 h; Potency, µM (top dose mostly 53.6 µM), without a hit: top-dose activity change, negative = inhibition, usual class: inhibitors; 310,000 compounds, 5.4% hits; AID 2551; note: potency is the fitted concentration of half-maximal effect; nearly all actives have a fitted effect of over 60% in size
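A Gal4/UAS one-hybrid system in insect cells: metallothionein-promoter Gal4–ROR gamma fusion plus Photinus luciferase reporter. Copper sulfate 700 uM final, 20 hr ambient incubation, luminescent detection after 10 min with reagent.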
PKM2 act: activators of human pyruvate kinase M2; 260,000 compounds, 0.34% hits; purified PKM2, Kinase-Glo ATP luminescence, activation; response scale: 0% is enzyme alone, no compound; P14618; Potency, µM (top dose mostly 57.5 µM), without a hit: at the highest dose activation, actives largely listed as activators; note: potency is the fitted concentration of half-maximal effect; nearly all actives have a fitted effect of over 55% in size
Target sequence (P14618 whole entry, looked up): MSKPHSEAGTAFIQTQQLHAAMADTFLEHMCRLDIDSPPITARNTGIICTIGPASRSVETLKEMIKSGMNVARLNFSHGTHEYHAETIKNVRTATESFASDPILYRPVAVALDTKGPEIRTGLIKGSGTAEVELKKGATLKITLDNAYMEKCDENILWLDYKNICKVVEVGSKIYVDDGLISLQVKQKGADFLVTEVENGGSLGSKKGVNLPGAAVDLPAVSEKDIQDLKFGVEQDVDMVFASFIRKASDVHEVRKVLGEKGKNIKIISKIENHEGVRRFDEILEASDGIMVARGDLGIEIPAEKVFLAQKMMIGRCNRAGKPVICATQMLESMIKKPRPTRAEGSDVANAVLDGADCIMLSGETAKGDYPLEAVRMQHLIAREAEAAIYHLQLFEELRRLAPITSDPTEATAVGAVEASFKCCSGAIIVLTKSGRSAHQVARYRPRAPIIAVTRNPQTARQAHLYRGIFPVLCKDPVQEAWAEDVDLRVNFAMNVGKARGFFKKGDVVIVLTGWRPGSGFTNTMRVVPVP
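Purified hPK-M2 (>95% pure) converted ADP (0.1 mM final) to ATP with 0.5 mM PEP in 50 mM imidazole pH7.2, KCl, MgCl2, Tween 20, BSA; 1 h at room temperature. ATP detected by Kinase-Glo luminescence.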
Gal4-VP16 FLuc: Gal4-VP16 reporter inhibition counter-screen | Drosophila S2 Gal4-VP16 UAS-luciferase, luminescence, 20 h | Potency, µM (highest dose often 53.6 µM), without a hit: top-dose activity, negative = inhibition, most hits filed as inhibitors | 310,000 compounds, 3.5% hits;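 note: Gal4-VP16 expression switched on by copper sulfate through the metallothionein promoter; potency is the fitted concentration of half-maximal effect; nearly all actives have a fitted effect of over 50% in size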
* hit, by the source's call; ? = inconclusive; . = no result shown; [ ] = remark or other dose. Unless noted, calls come from the whole dose curve; as a rule, active = well fitted curve in the direction sought with a large enough effect; inconclusive = small, poorly fitted or top-dose-only effect, or another doubt; inactive = no such curve, though single readings can be large; an effect the other way counts as inactive or inconclusive. % is set by controls: 0 for no effect and ±100 for the full control effect.

SMILES	CtBP-E1A blk	Six1-Eya2 blk	RORg inh	PKM2 act	Gal4-VP16 FLuc
OC[C@@H]1CN(CCN2CCOCC2)C[C@H](n2cnc3c(Nc4ccccc4)ncnc32)O1	11	3	.	.	.
CSc1nccc(N2CCN(c3ccc(F)cc3)CC2)n1	2	-7	?	8%	13µM*
COc1ccccc1Cn1c(=S)[nH]c2ccccc2c1=O	13	4	10µM*	.	14µM*
CC(C)COC(=O)N1CCCCC1c1cc(C(=O)NCc2cccnc2)no1 (stereo not drawn)	2	-1	.	.	.
CC1CCc2c(nc3sc4c(c3c2N)CCCC4)C1 (stereo not drawn)	-1	-10	13µM*	-1%	?
O=C(c1cc(COc2ccc3ncccc3c2)on1)N1CCC(O)CC1	-1	0	?	7%	4%
S=C(NCCC1=CCCCC1)NCc1ccco1	3	-1	7.1µM*	-1%	?
COc1ccc(NC(=S)Nc2cccc(C)n2)cc1	-20	-9	?	1%	4.5µM*
Cc1csc(NC(=O)c2ccc(C(=O)Nc3nc(C)cs3)cc2)n1	.	.	1%	-9%	3%
NC(=O)c1ccccc1N/C=C/C(=O)c1ccc(Cl)cc1	-9	7	1.4µM*	-4%	1.6µM*
Cc1onc(-c2ccccc2)c1C(=O)NNC(=O)c1ccccc1	.	-5	.	.	.
Cn1cccc1/C=N/NC(=O)Cn1cnc2ccccc21	-9	-4	8.9µM*	0%	?
Cc1c(C(=O)NC(=S)Nc2ccc(N3CCOCC3)cc2)cccc1[N+](=O)[O-]	0	12	8.9µM*	-4%	-14%
COc1ccc(-c2nc3c(c4c2C[C@H](c2ccccc2)OC4)CN(C(=O)Cc2cccs2)CC3)c(C)c1	.	.	.	-6%[11.5 µM]	.
Cc1cccc(CSc2nc3ccccc3c(=O)n2C)c1	.	3	.	.	.
N#Cc1ccccc1OCC(=O)Nc1nc(-c2ccccn2)cs1	?	-83*	.	.	.
Cc1ccc(NC(=O)CN(C)CC(=O)Nc2sc3c(c2C(N)=O)CCC3)cc1	-17	-7	16µM*	2%	?
CSc1ccc(/C=N/N(C)S(=O)(=O)c2ccc(C)cc2)cc1	4	-8	-2%	.	?
c1ccc(Cn2c[n+](Cc3ccccc3)c3ccccc32)cc1	.	-4	10%	.	-24%
Cc1[nH]n(-c2ccccc2)c(=O)c1N=Nc1ccccc1	-27	?	20%	1%	?
Cc1nc(C(F)(F)F)c(C(=O)O)cc1-c1nc(-c2ccccc2)cs1	.	-8	1%	.	0%
CCN(CC(=O)Nc1c(F)cccc1F)C(=O)CN(C)S(=O)(=O)c1ccc(F)cc1	-9	10	.	.	.
CCc1ccc(C(=O)NC(=S)Nc2ccc(N3CCOCC3)cc2)cc1	.	-13	5µM*	-7%	18µM*
O=C(Nc1ccc(Cl)cc1)N(CCCN1CCOCC1)Cc1cccs1	2	4	18%	12%	4%
Cc1ccc(-c2csc(NC(=S)NC(=O)c3ccco3)n2)cc1	-10	-10	5.6µM*	-1%	?
SMILES	CtBP-E1A blk	Six1-Eya2 blk	RORg inh	PKM2 act	Gal4-VP16 FLuc
CCCc1nc2cc(C)c(Br)c(C)n2c1Cc1ccsc1	5	15	.	.	.
Cc1nc(N/N=C\c2ccc3c(c2)OCO3)sc1C	-7	-11	-39%[1.91 µM]	5%	?
COc1ccc(NC(=S)N(CCCN2CCCC(C)C2)Cc2cccs2)cc1 (stereo not drawn)	-2	-3	11µM*	-4%	-7%
COc1ccc(NC(=S)N/N=C/c2ccc(F)c(F)c2)cc1	2	-6	3.2µM*	0%	5µM*
Cc1oc2cc3oc(=O)c(CCC(=O)NCCC(=O)O)c(C)c3cc2c1C	.	-13	-7%	.	-12%
CCNC(=S)N/N=C(\C)c1cccc([N+](=O)[O-])c1	-12	-1	4µM*	1%	4.5µM*
Cc1cc(-c2nnc3n2N=C(c2ccc(-c4ccccc4)cc2)CS3)n[nH]1	-69*	-72*	21%	-2%	?
Cc1cccc(OCc2nc(-c3ccccn3)n[nH]2)c1	-89*	-94*	1.6µM*	-1%	2.8µM*
O=C(CSc1nnc(-c2ccc3c(c2)OCO3)o1)Nc1ncc(Cl)cc1Cl	.	-4	0.79µM*	5%	0.56µM*
CCC(CC)NC(=O)c1cc2c(C)nn(Cc3ccccc3Cl)c2s1	-2	-2	11%	-4%	4%
COc1ccc(/C=C2/SC(=S)N(CCCC(=O)N3CCN(C)CC3)C2=O)cc1	-10	-18	1.4µM*	-26%	2.5µM*
S=c1nccc(-c2ccc(Cl)cc2)[nH]1	5	3	2.8µM*	-1%	5µM*
Cc1cccc(NC(=O)c2nc[nH]c2C(=O)Nc2ccccc2[N+](=O)[O-])c1	.	-8	4.5µM*	-5%	5.6µM*
COc1ccc(-n2nc3cc(C)c(NC(=S)NC(=O)c4ccccc4C)cc3n2)cc1	3	3	3.2µM*	1%	?
COc1cc(OC)cc(-c2nnc(NC(=O)c3ccc4c(c3)OCCO4)o2)c1	.	-1	0.32µM*	.	0.63µM*
CN(C)c1nc(NNC(=O)c2ccccc2)nc(N(C)C)n1	-8	0	.	.	.
COC(=O)c1ccc(-c2ccc(OC)c(C3C4C=CCC(C)C4C(=O)N3Cc3ccccc3)c2)cc1 (stereo not drawn)	.	.	-12%	.	0%
CCOc1ccc(/C=N/n2c(COc3ccccc3)n[nH]c2=S)cc1OC	.	-1	-33%	.	-5%
COc1ccc(/C=N/Nc2nccnc2Cl)c(OC)c1	.	0	?	-49%	?
CC1(c2ccccc2Cl)NC(=O)N(CC(=O)N2c3ccccc3NC(=O)C2(C)C)C1=O (stereo not drawn)	-9	5	.	.	.
Cc1ccc(F)c(C2C3C=CCCC3(C)C(=O)N2Cc2ccccc2)c1 (stereo not drawn)	.	.	?	.	32µM*
COc1ccc(CCNC(=S)Nc2ccc(OC)cc2)cc1	-5	-2	3.5µM*	-13%	10µM*
COCCN1Cc2cccc(C(=O)Nc3ccc(C)c(C)c3)c2C1=O	-79*	-74*	-17%	-1%	-1%
O=C(COC(=O)c1ccc([N+](=O)[O-])s1)NCc1ccccc1	24	-9	11µM*	7%	-24%
CCOC(=O)C1CCN(c2ncnc3c2cnn3-c2ccc(Cl)cc2)CC1	-5	11	1.4µM*	2%	?
CCOc1ccc(/C=N\NC(=O)CC(=O)NCCc2ccccc2)cc1	-1	-3	.	1%	.
CC(=O)c1ccc(NC(=S)NN2C(C)CCCC2C)cc1 (stereo not drawn)	6	-25	8.9µM*	.	?

Screens from PubChem.
